Targets with a hit are over-represented here; the source holds about 7,900 in all. About 0.6% of all pairs of compound and target were hits.
Columns and labels:
Assay in all cases: log2 fold change, soluble protein after heating vs DMSO (PISA); higher = thermal stabilisation; K562 cells, 10 uM, 30 min; active = over 0.2 and 3.5 SD of the protein, either way, in both replicates (recomputed)
[1] = compound: NC(=O)Nc1cc(-c2cccc(F)c2)sc1C(=O)N[C@H]1CCCNC1
Outline: (§1)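 Values are thermal stability changes relative to control samples and are taken from duplicates. They are stated as log2 fold changes. Before quantification by TMTpro 16plex LC-MS/MS with equalised channel sums, K562 cells at 2×10^6 cells/mL were treated with 10 μM compound for 30 min, heated in aliquots for 3 min across 48°C-58°C, pooled, extracted in PBS with 0.5% NP-40 at 4°C, and centrifuged at 21,000xg for 90 min to give the soluble supernatant.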

[2] = compound: NC(=O)c1cnc(N[C@@H]2CCCC[C@@H]2N)nc1Nc1cccc(-n2nccn2)c1
Outline: as §1

[3] = compound: NC1(c2ccc(-c3nc4ccn5c(=O)[nH]nc5c4cc3-c3ccccc3)cc2)CCC1
Outline: as §1

[4] = compound: NCC(=O)Nc1ccc(-n2nc(C(F)(F)F)cc2-c2ccc3c(ccc4ccccc43)c2)cc1
Outline: as §1

entinostat = compound: Nc1ccccc1NC(=O)c1ccc(CNC(=O)OCc2cccnc2)cc1 [entinostat]
Outline: as §1

vorinostat = compound: O=C(CCCCCCC(=O)Nc1ccccc1)NO [vorinostat]
Outline: as §1

citarinostat = compound: O=C(CCCCCCNC(=O)c1cnc(N(c2ccccc2)c2ccccc2Cl)nc1)NO [citarinostat]
Outline: as §1

silmitasertib = compound: O=C(O)c1ccc2c(c1)nc(Nc1cccc(Cl)c1)c1ccncc12 [silmitasertib]
Outline: as §1

[5] = compound: O=C1NC(=O)C(c2cnc3ccccn23)=C1c1cn2c3c(cc(F)cc13)CN(C(=O)N1CCCCC1)CC2
Outline: as §1

[6] = compound: c1cc(OCCN2CCCCC2)cc(-c2n[nH]c3ccc(-c4nnc[nH]4)cc23)c1
Outline: as §1

entospletinib = compound: c1cn2cc(-c3ccc4cn[nH]c4c3)nc(Nc3ccc(N4CCOCC4)cc3)c2n1 [entospletinib]
Outline: as §1

Measured: log2 fold change

MSH2 (UniProt P43246)
Chain of UniProt P43246 (P43246 whole entry, looked up): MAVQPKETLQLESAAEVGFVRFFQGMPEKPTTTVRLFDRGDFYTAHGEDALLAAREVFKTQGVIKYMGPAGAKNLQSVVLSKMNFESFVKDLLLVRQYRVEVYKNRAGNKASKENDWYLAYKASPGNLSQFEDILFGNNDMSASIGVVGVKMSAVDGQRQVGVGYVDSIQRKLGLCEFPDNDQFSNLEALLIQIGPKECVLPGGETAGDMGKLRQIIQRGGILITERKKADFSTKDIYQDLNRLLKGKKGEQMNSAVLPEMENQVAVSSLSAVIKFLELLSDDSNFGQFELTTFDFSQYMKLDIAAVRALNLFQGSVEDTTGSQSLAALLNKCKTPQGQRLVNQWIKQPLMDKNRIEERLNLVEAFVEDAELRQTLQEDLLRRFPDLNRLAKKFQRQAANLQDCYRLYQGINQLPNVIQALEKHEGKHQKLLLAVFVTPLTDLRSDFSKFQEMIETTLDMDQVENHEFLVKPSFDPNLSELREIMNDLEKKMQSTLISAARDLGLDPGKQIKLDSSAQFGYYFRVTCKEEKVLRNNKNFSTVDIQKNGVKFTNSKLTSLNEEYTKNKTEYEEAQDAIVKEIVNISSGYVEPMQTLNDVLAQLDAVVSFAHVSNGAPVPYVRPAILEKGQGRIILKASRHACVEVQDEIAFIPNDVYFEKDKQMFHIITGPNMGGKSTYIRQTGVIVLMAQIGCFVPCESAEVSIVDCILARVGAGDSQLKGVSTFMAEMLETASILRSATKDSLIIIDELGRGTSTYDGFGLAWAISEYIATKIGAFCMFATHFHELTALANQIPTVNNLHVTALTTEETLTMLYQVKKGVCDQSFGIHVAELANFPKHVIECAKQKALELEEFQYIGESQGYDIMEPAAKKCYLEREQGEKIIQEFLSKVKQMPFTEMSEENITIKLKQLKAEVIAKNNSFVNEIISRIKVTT
inactive: [1] -0.069 | [2] -0.06 | [3] -0.109 | [4] -0.138 | entinostat 0.074 | vorinostat 0.032 | citarinostat 0.089 | silmitasertib 0.037 | [5] -0.091 | [6] -0.003 | entospletinib -0.006

NOP56 (UniProt O00567)
inactive: [1] 0.162 | [2] 0.14 | [3] 0.197 | [4] 0.103 | entinostat -0.084 | vorinostat 0.014 | citarinostat -0.058 | silmitasertib 0.096 | [5] 0.09 | [6] -0.156 | entospletinib -0.012

NUMA1 (UniProt Q14980)
inactive: [1] -0.117 | [2] -0.091 | [3] -0.139 | [4] 0.101 | entinostat 0.072 | vorinostat 0.002 | citarinostat 0.01 | silmitasertib 0.005 | [5] 0.007 | [6] -0.12 | entospletinib 0.049

NEMP1 (UniProt O14524)
inactive: [1] -0.007 | [2] -0.204 | [3] -0.078 | [4] -0.181 | entinostat 0.028 | vorinostat 0.078 | citarinostat 0.026 | silmitasertib -0.019 | [5] -0.029 | [6] -0.113 | entospletinib -0.121

NANS (UniProt Q9NR45)
Chain of UniProt Q9NR45 (Q9NR45 whole entry, looked up): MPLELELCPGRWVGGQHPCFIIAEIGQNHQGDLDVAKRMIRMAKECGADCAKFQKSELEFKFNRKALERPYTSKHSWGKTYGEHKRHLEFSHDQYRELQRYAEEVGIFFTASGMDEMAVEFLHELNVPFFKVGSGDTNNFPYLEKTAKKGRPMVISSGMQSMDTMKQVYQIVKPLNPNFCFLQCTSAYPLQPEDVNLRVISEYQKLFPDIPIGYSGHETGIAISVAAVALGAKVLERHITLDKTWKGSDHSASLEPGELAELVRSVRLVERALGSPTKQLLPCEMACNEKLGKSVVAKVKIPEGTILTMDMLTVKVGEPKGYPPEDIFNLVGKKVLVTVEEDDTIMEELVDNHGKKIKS
inactive: [1] 0.043 | [2] -0.05 | [3] 0.02 | [4] -0.032 | entinostat 0.014 | vorinostat 0.116 | citarinostat 0.032 | silmitasertib -0.002 | [5] -0.011 | [6] 0 | entospletinib 0.025

NME7 (UniProt Q9Y5B8)
inactive: [1] 0.159 | [2] -0.13 | [3] -0.184 | [4] 0.057 | entinostat 0.159 | vorinostat 0.145 | citarinostat 0.03 | silmitasertib 0.071 | [5] 0.05 | [6] 0.186 | entospletinib -0.022

NMT2 (UniProt O60551)
active: [6] -0.491
inactive: [1] 0 | [2] -0.089 | [3] -0.168 | [4] -0.164 | entinostat -0.004 | vorinostat -0.049 | citarinostat 0.007 | silmitasertib -0.028 | [5] -0.017 | entospletinib 0.023

NQO1 (UniProt P15559)
inactive: [1] -0.032 | [2] 0.039 | [3] -0.018 | [4] -0.034 | entinostat -0.013 | vorinostat -0.024 | citarinostat 0.009 | silmitasertib -0.058 | [5] -0.149 | [6] 0.068 | entospletinib -0.101

OXA1L (UniProt Q15070)
inactive: [1] 0.019 | [2] -0.021 | [3] -0.04 | [4] -0.025 | entinostat -0.021 | vorinostat 0.005 | citarinostat 0.017 | silmitasertib 0.02 | [5] -0.038 | [6] 0.113 | entospletinib -0.014

NFX1 (UniProt Q12986)
inactive: [1] 0.157 | [2] 0.008 | [4] 0.045 | entinostat 0.014 | vorinostat -0.016 | citarinostat -0.033 | silmitasertib -0.006 | [5] -0.018 | [6] -0.019 | entospletinib 0.095
active: [3] 0.659

NIPSNAP2 (UniProt O75323)
inactive: [1] -0.084 | [2] -0.047 | [3] -0.004 | [4] -0.033 | entinostat 0.027 | vorinostat -0.016 | citarinostat -0.021 | silmitasertib -0.039 | [5] -0.179 | [6] 0.023 | entospletinib 0.092

NMNAT1 (UniProt Q9HAN9)
inactive: [1] 0.171 | [2] 0.145 | [3] 0.197 | [4] 0.081 | entinostat 0.002 | vorinostat -0.077 | citarinostat -0.033 | silmitasertib 0.201 | [5] 0.259 | [6] -0.174 | entospletinib 0.084

NUDT16 (UniProt Q96DE0)
Chain of UniProt Q96DE0 (Q96DE0 whole entry, looked up): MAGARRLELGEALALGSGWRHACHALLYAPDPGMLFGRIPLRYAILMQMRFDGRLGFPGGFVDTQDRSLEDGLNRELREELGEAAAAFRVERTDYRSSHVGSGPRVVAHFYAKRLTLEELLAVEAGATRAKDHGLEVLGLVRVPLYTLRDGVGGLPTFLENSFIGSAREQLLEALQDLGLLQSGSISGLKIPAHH
inactive: [1] 0.02 | [2] 0.08 | [3] -0.01 | entinostat 0 | vorinostat -0.069 | citarinostat 0.018 | silmitasertib 0.016 | [5] -0.106 | [6] 0.034 | entospletinib 0.044
active: [4] 0.205

MRPL47 (UniProt Q9HD33)
inactive: [1] 0.024 | [2] 0.058 | [3] 0.039 | [4] 0.057 | entinostat 0.028 | vorinostat -0.195 | citarinostat -0.087 | silmitasertib -0.021 | [5] -0.011 | [6] 0.336 | entospletinib -0.116

NFE2 (UniProt Q16621)
Chain of UniProt Q16621 (Q16621 whole entry, looked up): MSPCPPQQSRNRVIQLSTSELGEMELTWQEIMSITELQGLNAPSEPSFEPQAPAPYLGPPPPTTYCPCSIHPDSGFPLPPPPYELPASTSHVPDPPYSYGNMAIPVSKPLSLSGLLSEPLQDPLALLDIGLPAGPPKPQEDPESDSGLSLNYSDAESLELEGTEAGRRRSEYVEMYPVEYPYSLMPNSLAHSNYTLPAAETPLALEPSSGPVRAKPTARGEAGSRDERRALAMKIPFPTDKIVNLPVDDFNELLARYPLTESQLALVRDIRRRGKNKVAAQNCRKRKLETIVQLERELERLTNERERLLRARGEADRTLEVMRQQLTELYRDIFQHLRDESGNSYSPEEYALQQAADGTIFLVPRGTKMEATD
inactive: [1] 0.035 | [2] -0.049 | [3] -0.091 | [4] -0.062 | entinostat -0.024 | vorinostat 0.055 | citarinostat 0.04 | silmitasertib 0.145 | [5] -0.037 | [6] 0.006 | entospletinib -0.055

OXSM (UniProt Q9NWU1)
Chain of UniProt Q9NWU1 (Q9NWU1 whole entry, looked up): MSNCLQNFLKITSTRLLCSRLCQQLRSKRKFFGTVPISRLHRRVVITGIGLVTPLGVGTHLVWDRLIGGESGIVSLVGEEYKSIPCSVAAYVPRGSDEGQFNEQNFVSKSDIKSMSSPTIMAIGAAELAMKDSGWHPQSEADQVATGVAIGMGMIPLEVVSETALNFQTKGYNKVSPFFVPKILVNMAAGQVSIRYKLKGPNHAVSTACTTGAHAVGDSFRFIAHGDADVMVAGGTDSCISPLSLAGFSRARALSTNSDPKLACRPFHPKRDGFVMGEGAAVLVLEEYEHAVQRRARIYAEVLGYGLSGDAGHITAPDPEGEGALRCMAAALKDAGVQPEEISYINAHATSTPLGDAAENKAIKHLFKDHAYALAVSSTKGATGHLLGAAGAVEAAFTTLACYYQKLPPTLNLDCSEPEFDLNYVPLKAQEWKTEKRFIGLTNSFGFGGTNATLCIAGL
inactive: [1] 0.016 | [2] 0.068 | [3] -0.026 | [4] 0.049 | entinostat -0.019 | vorinostat -0.028 | citarinostat 0.037 | silmitasertib -0.04 | [5] -0.011 | [6] -0.015 | entospletinib -0.023

NHLRC2 (UniProt Q8NBF2)
Chain of UniProt Q8NBF2 (Q8NBF2 whole entry, looked up): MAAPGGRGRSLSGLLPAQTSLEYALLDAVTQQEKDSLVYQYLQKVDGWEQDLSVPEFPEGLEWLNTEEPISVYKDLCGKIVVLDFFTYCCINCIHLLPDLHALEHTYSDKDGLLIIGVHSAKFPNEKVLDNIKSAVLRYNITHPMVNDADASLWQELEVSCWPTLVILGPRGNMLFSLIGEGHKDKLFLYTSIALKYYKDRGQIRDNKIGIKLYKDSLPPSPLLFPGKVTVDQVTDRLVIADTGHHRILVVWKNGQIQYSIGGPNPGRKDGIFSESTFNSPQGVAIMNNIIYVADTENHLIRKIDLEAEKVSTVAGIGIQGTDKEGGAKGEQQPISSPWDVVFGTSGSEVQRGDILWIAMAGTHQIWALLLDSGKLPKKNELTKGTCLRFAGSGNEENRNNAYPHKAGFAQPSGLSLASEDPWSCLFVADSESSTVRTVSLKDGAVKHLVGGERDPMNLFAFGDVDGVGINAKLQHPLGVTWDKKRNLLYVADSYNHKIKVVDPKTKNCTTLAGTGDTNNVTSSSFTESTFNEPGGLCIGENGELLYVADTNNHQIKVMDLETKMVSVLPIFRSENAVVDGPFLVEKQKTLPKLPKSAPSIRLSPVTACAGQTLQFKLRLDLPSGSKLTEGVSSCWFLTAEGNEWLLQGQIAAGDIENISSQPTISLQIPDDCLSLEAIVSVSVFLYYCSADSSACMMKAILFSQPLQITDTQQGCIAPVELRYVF
inactive: [1] -0.077 | [2] -0.02 | [3] -0.171 | [4] -0.065 | entinostat 0.009 | vorinostat 0.02 | citarinostat -0.007 | silmitasertib 0.009 | [5] -0.063 | [6] -0.015 | entospletinib 0.097

NIBAN1 (UniProt Q9BZQ8)
inactive: [1] -0.118 | [2] -0.036 | [3] -0.169 | [4] -0.036 | entinostat 0.073 | vorinostat 0.106 | citarinostat 0.123 | silmitasertib 0.029 | [5] -0.069 | [6] -0.106 | entospletinib 0.055

NDUFB1 (UniProt O75438)
Chain of UniProt O75438 (O75438 whole entry, looked up): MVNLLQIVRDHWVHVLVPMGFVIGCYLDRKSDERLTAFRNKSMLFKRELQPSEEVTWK
inactive: [1] 0.053 | [2] -0.114 | [3] -0.007 | [4] -0.134 | entinostat 0.055 | vorinostat 0.108 | citarinostat -0.026 | silmitasertib -0.014 | [5] -0.124 | [6] 0.012 | entospletinib 0.017

MRPL46 (UniProt Q9H2W6)
inactive: [1] -0.067 | [2] 0.009 | [3] 0.023 | [4] -0.014 | entinostat -0.003 | vorinostat 0.011 | citarinostat 0.007 | silmitasertib 0.005 | [5] 0.028 | [6] -0.062 | entospletinib 0.025

MRPS25 (UniProt P82663)
inactive: [1] -0.031 | [2] 0.046 | [3] 0.04 | [4] 0.04 | entinostat 0.021 | vorinostat -0.036 | citarinostat 0.073 | silmitasertib -0.053 | [5] 0.062 | [6] -0.074 | entospletinib 0.029

NUP85 (UniProt Q9BW27)
inactive: [1] 0.01 | [2] -0.014 | [3] -0.092 | [4] -0.035 | entinostat -0.011 | vorinostat 0.021 | citarinostat 0.031 | silmitasertib 0.047 | [5] -0.041 | [6] -0.041 | entospletinib 0.005

NOL11 (UniProt Q9H8H0)
inactive: [1] 0.042 | [2] 0.055 | [3] 0.041 | [4] 0.038 | entinostat -0.019 | vorinostat -0.013 | citarinostat 0.035 | silmitasertib 0.068 | [5] 0.02 | [6] -0.041 | entospletinib -0.05

OGFOD1 (UniProt Q8N543)
Chain of UniProt Q8N543 (Q8N543 whole entry, looked up): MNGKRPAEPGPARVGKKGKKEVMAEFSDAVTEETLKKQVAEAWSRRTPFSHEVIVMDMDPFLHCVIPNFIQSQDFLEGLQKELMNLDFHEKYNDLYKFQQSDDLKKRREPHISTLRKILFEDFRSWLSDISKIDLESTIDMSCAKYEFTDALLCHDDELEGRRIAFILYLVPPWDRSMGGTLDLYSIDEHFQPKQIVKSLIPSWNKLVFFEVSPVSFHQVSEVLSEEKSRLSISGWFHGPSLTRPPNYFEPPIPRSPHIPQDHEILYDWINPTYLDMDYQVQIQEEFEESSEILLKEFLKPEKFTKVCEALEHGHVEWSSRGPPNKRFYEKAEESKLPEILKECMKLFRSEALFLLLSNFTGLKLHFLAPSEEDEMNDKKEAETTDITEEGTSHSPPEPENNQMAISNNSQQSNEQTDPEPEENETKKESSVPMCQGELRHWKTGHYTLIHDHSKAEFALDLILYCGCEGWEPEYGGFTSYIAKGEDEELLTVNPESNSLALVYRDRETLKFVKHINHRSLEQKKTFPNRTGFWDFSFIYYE
inactive: [1] 0.015 | [2] 0.021 | [3] -0.08 | [4] -0.056 | entinostat -0.002 | vorinostat 0.005 | citarinostat 0.012 | silmitasertib 0.02 | [5] -0.072 | [6] -0.006 | entospletinib 0.018

NCOR1 (UniProt O75376)
inactive: [1] 0.096 | [2] -0.057 | [3] -0.005 | [4] -0.072 | entinostat 0.007 | vorinostat -0.059 | citarinostat -0.028 | silmitasertib 0.001 | [5] -0.044 | [6] -0.024 | entospletinib 0.067

MTHFD1 (UniProt P11586)
Chain of UniProt P11586 (P11586 whole entry, looked up): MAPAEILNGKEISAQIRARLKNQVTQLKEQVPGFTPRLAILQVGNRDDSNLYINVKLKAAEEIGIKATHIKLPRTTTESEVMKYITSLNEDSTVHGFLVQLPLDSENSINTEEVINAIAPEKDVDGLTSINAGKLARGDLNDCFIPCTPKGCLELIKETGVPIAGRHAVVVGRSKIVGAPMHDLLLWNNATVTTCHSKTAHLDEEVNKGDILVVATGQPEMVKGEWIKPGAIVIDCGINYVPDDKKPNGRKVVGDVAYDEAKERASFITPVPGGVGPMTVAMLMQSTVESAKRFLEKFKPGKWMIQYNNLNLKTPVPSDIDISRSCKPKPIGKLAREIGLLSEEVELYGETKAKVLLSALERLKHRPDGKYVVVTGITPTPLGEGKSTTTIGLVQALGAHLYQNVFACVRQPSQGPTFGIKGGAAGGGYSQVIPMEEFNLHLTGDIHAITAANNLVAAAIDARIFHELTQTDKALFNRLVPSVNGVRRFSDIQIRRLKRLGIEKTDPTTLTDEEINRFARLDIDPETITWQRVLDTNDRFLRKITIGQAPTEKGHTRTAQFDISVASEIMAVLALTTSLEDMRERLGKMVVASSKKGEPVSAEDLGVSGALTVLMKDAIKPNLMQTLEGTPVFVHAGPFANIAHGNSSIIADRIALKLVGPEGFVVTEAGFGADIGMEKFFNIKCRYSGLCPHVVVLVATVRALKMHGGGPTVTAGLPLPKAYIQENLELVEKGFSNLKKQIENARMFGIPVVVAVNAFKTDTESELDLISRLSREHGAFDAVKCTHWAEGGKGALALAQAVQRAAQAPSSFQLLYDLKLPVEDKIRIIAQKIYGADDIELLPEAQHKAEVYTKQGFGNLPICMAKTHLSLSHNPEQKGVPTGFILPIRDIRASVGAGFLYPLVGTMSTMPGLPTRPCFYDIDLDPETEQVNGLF
inactive: [1] -0.028 | [2] -0.011 | [3] 0.094 | [4] -0.028 | entinostat 0.024 | vorinostat 0.05 | citarinostat 0.051 | silmitasertib -0.039 | [5] -0.042 | [6] -0.021 | entospletinib 0.055

MNAT1 (UniProt P51948)
Chain of UniProt P51948 (P51948 whole entry, looked up): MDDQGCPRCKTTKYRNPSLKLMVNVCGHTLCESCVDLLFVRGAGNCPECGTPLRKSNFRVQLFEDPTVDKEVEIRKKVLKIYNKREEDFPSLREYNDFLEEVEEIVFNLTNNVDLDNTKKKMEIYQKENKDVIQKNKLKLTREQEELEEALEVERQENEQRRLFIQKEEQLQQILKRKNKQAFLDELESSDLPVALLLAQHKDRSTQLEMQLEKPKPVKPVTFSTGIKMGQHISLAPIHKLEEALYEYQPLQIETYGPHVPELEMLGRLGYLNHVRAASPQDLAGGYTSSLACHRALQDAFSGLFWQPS
inactive: [1] -0.055 | [2] -0.039 | [3] 0.005 | [4] -0.058 | entinostat -0.028 | vorinostat -0.003 | citarinostat 0.078 | silmitasertib -0.015 | [5] -0.047 | [6] -0.036 | entospletinib -0.065

Source: the supplement of paper PMC10849652
